A short description of assay [1]: A549 cell viability effects, profiling panel, calcein-AM fluorescence, 48 h, basal (AID 1162). The note with it: higher = more signal.
The nature of assay [2]: adipocyte viability effects, profiling panel, cell-based, 3T3-L1 adipocytes, calcein-AM fluorescence, 48 h, basal (AID 1163). The note with it: 3T3-L1 adipocytes viability, higher = more signal.
Assay [3] can be described thus: HepG2 cell viability effects, profiling panel, calcein-AM fluorescence, 48 h, basal (AID 1164). The note with it: higher = more signal.
Assay [4] in a line: MM1S cell viability effects, profiling panel, calcein-AM fluorescence, 48 h, basal (AID 1165).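 Further: viability of MM1S multiple myeloma cells under basal unstimulated conditions.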 To be noted: higher = more signal.
A short description of assay [5]: basal RPMI8226 viability, no added stimulus, profiling panel, cell-based, calcein-AM fluorescence, 48 h, PK04 Diversity Set (AID 1166).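 Further: cells grown under basal conditions without added stimulus.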 To be noted: RPMI8226 myeloma viability, higher = more signal.
A short description of assay [6]: basal HepG2 mitochondrial membrane potential changes, profiling panel, cell-based, JC-1 fluorescence, 24 h, 100 nL compound (AID 1167). The note with it: higher = more signal.
Assay [7] in a line: basal 3T3-L1 adipocyte mitochondrial potential changes, profiling panel, cell-based, JC-1 fluorescence, 3T3-L1 adipocytes, 24 h, 100 nL compound (AID 1168). The note with it: JC-1 mitochondrial fluorescence, higher = more signal, called active from +8 up or from −8 down.
Assay [8] is described as follows: basal RPMI8226 mitochondrial membrane potential changes, profiling panel, cell-based, JC-1 fluorescence, 24 h, 100 nL compound (AID 1169). The note with it: RPMI8226 myeloma, JC-1 mitochondrial potential fluorescence, higher = more signal.
A short description of assay [9]: basal MM1S mitochondrial membrane potential changes, profiling panel, cell-based, JC-1 fluorescence, 24 h, 100 nL compound (AID 1170). The note with it: higher = more signal.
Assay [10] in a line: A549 lung cancer cell viability effects, profiling panel, resazurin fluorescence, 24 h, PK04 Diversity Set (AID 1171). The note with it: higher = more signal, called active from +8 up or from −8 down.

This is an account of results in PubChem BioAssay.

Active and inactive are the calls of the source.
Further: test concentration not given here.

With `CC(CCN1CCCCc2nc(C)c(C)cc21)=NOC[C@@H](O)[C@H]1O[C@@H]2OC(C)(C)O[C@@H]2[C@H]1O`, the z-score was -0.638 in assay [1]; -0.566 in [2]; -1.33 in [3]; -0.22 in assay [4]; -0.177 in assay [5]; -0.536 in [6]. Further, the z-score in [7] is -1.31 (inactive); in assay [8] it was -0.0542; in assay [9], -0.477; in assay [10] it was 0.0214 (inactive).

As for `CON=C[C@@H](OC)[C@H](C)C=CCC(=O)OC`, the z-score in assay [1] was -0.0933; in [2], -0.105; in assay [3], 0.262; in assay [4], 0.253; in assay [5] it was 0.205; in assay [6], -0.34. In addition, the z-score in assay [7] was -1.2 (inactive); in [8], 0.673; in assay [9], 0.856; in assay [10], 0.213 (inactive).

With `CC(CCC(=O)OC[C@H]1O[C@H](C#Cc2ccccc2)C=C[C@@H]1Oc1ccc(C)cc1)=NO[C@H](C)c1cn([C@@H]2COC[C@H]2O)nn1`, the z-score in assay [1] is 1.28; in [2], 0.0119; in [3], 0.669; in assay [4], -1.57; in [5] it was -2; in assay [6] it was -0.662. Moreover, the z-score in assay [7] was -4.6e-05 (inactive); in assay [8], -0.072; in [9] it was -1.1; in assay [10] it was -1.25 (inactive).

Take `O=C1CCCC=C1C(O)c1ccc([N+](=O)[O-])cc1` (stereo not given): the z-score in assay [1] is -0.419; in assay [2], -0.388; in assay [3], -0.0678; in assay [4], -0.629; in assay [5], 0.372; in assay [6], -0.614. Besides, the z-score in assay [7] was -0.0489 (inactive); in [8], 0.566; in [9] it was 0.502; in assay [10], -0.258 (inactive).

As for `O=C1C2=CC[C@H]3C(=O)N(Cc4ccccc4)C(=O)[C@H]3[C@H]2[C@H](O)[C@@H]2O[C@H]12`, the z-score was -0.77 in [1]; -0.238 in assay [2]; -4.47 in [3]; -3.28 in assay [4]; -3.83 in assay [5]; -2.12 in [6]. Further, the z-score in assay [7] is 1.02 (inactive); in [8], -1.05; in assay [9], -2.91; in assay [10], 0.152 (inactive).

As to `CC(C)=NO[C@H](C)c1cn([C@@H]2COC[C@H]2O)nn1`, the z-score in assay [1] was 0.874; in [2], -0.573; in assay [3], 0.818; in [4], 0.0495; in assay [5] it was -0.275; in assay [6], 1.01. Further, the z-score in assay [7] is 0.0682 (inactive); in assay [8], 0.183; in assay [9], -0.593; in assay [10] it was -0.483 (inactive).

In the case of `CCN1C(=O)[C@H]2[C@H]3[C@H](O)[C@H](O)CC(=NO[C@H](C)c4cn([C@@H]5COC[C@H]5O)nn4)[C@@H]3CC[C@H]2C1=O`, the z-score was 0.165 in assay [1]; -0.736 in assay [2]; -0.127 in assay [3]; -0.0272 in [4]; 0.215 in assay [5]; -0.407 in assay [6]. Besides, the z-score in [7] is -1.37 (inactive); in assay [8], 0.125; in assay [9], -0.11; in [10], -0.232 (inactive).

As to `CCOC(=O)[C@H](CC(C)C)NC(=O)CCC1CC(OC(=O)NCc2ccc3c(c2)OCO3)CC2(CCCC(COC(=O)NCCc3ccccc3OC)O2)O1` (stereo not given in full), the z-score was -0.47 in assay [1]; -0.837 in [2]; 0.0138 in [3]; -1.32 in assay [4]; -0.312 in assay [5]; -0.828 in [6]. Moreover, the z-score in assay [7] is -0.104 (inactive); in [8], -0.282; in assay [9], -0.501; in assay [10], 1.06 (inactive).

On to `CCOC(=O)[C@H](CC(C)C)NC(=O)CCC1CC(OC(=O)NCc2ccc3c(c2)OCO3)CC2(CCCC(COC(=O)NCCC(C)C)O2)O1` (stereo not given in full), for which the z-score is 0.0634 in assay [1]; -0.0921 in [2]; -0.231 in assay [3]; 0.473 in assay [4]; 0.403 in assay [5]; 0.449 in [6]. For the same compound, the z-score in assay [7] was 0.135 (inactive); in assay [8], -0.938; in assay [9] it was -0.155; in [10], 0.704 (inactive).

In the case of `O=C1[C@H]2[C@H]3[C@H](O)[C@H](O)CC(=NOC[C@@H](O)COCc4ccco4)[C@@H]3CC[C@H]2C(=O)N1C1CCCCC1`, the z-score in assay [1] was 0.0095; in assay [2], 0.272; in assay [3], 0.444; in assay [4] it was 0.0224; in assay [5], -0.002; in assay [6], -0.82. For the same compound, the z-score was -0.181 (inactive) in [7], -0.422 in assay [8], -0.891 in [9] and 0.014 (inactive) in assay [10].

For `O=C1[C@H]2[C@H]3[C@H](O)[C@H](O)CC(=NO[C@@H]4O[C@H](CO)[C@@H](O)[C@H](O)[C@H]4O)[C@@H]3CC[C@H]2C(=O)N1c1cccc(Oc2ccccc2)c1`, the z-score in assay [1] is 0.161; in [2] it was -0.45; in assay [3], -0.593; in assay [4], 0.365; in [5], -0.815; in assay [6] it was -0.655. Moreover, the z-score in [7] is -0.349 (inactive); in assay [8] it was -0.277; in assay [9], -0.229; in assay [10], 0.39 (inactive).

As to `CCOC(=O)CCN1C(=O)[C@H]2[C@H]3[C@H](O)[C@H](O)CC(=NNC(=O)OCc4ccccc4)[C@H]3CC[C@H]2C1=O`, the z-score is 0.391 in assay [1]; 1.33 in assay [2]; -0.222 in assay [3]; 0.357 in [4]; -0.0554 in [5]; -0.952 in assay [6]. Further, the z-score in assay [7] was -0.223 (inactive); in assay [8], -0.0449; in [9] it was 0.435; in assay [10], -0.367 (inactive).

In the case of `CCc1cc2c(nc1CC)CCN(CCC(C)=NO[C@@H]1O[C@H](COC(C)=O)[C@@H](OC(C)=O)[C@H](OC(C)=O)[C@H]1OC(C)=O)C2`, the z-score in assay [1] was -0.984; in assay [2], 0.776; in assay [3] it was -0.536; in [4], -2.58; in assay [5], -1.14; in assay [6], 1.7. For the same compound, the z-score was -0.325 (inactive) in assay [7], -0.0793 in [8], 0.0201 in [9] and -0.223 (inactive) in assay [10].

Take `C=CC[C@@H]1C=C[C@H](Oc2ccc(C)cc2)[C@@H](COC(=O)NCc2cccc3ccccc23)O1`: the z-score is -0.273 in assay [1]; 0.479 in assay [2]; -0.542 in assay [3]; -1.41 in assay [4]; -1.71 in assay [5]; 0.294 in [6]. Also, the z-score in [7] was -0.483 (inactive); in assay [8] it was 0.78; in assay [9], 0.147; in assay [10], 1.99 (inactive).
